Only a sample is shown.
aSyn 5UTR act = Activators via SNCA 5'UTR binding, MLPCN; alpha-synuclein 5'UTR reporter, activators screen; AID 1814, 2009; 300,000 tested, 7.1% active; activity score, % (tested at 7.5 µM), hits read low; in the data active means activity score below about -60%
Starred values were filed as active, the others as inactive.

SMILES	aSyn 5UTR act
Fc1ccc(-c2csc(Nc3ccccn3)n2)c(F)c1	-101.5*
COc1ccc(C(=O)CSc2cc(C)[nH]c(=O)n2)cc1	-85.6*
CC(=O)c1cccc(NC(=O)NC2CCCCCCC2)c1	-70.5*
Cc1c(Cl)cnc(NC(=O)COC(=O)c2ccc3ncsc3c2)c1Cl	67.1
O=C(NNS(=O)(=O)c1ccccc1[N+](=O)[O-])c1cccc([N+](=O)[O-])c1	-68.5*
COc1cccc(NC(=O)c2ccc(CN3CCc4ccccc4C3)cc2)c1	-104.3*
CC1CCC(NC(=O)c2cccc(S(=O)(=O)N3CCN(c4ccc(F)cc4)CC3)c2)CC1 (stereo not drawn)	-72.1*
COc1cc2nc(N(C)C)nc(N)c2cc1OC	-78.1*
CN(C)c1ccc(-c2ccccc2)nn1	-148.3*
COc1ccc(-c2cc(C(=O)NCC(c3ccccc3)N(C)C)c3ccccc3n2)cc1OC (stereo not drawn)	-68.1*
Cc1ccc(NC(=O)c2cc(F)c(F)cc2Cl)nc1	-130.0*
COc1cccc(NC(=O)NC2(C(F)(F)F)Oc3ccccc3O2)c1	-76.7*
CCC(=O)Oc1ccc(C(=O)Nc2ccc([N+](=O)[O-])cc2)cc1	-169.7*
CCCCC1CCC(c2nc(-c3ccccn3)no2)CC1 (stereo not drawn)	96.6
O=[N+]([O-])c1cccc(N2Cc3ccccc3C2)c1	-113.3*
COc1ccccc1C(=O)NC1CCCCCCC1	-70.5*
O=C(N/N=C/c1cccc(OCc2ccccc2)c1)c1cccs1	-71.5*
CCC(C)N1C(=O)S/C(=C/c2ccc3c(c2)n(C)c(=O)n3C)C1=O (stereo not drawn)	-68.6*
O=C(NCCc1ccccn1)c1cc2ccccc2o1	-101.7*
Cc1cc(C)n(-c2nc(SCCN(C)C)c3c4c(sc3n2)CCCC4)n1	-71.2*
COc1cccc(N=NC2C(=O)N(C(N)=S)N=C2C)c1 (stereo not drawn)	-94.6*
CCCn1c(NCc2cccc(OC)c2O)nc2ccccc21	-82.0*
O=C(COc1ccccc1C(=O)c1cnn(-c2ccccc2)c1)Nc1ccccc1	-72.6*
CCS(=O)(=O)N1Cc2ccccc2CC1C(=O)Nc1nc2c(C)cccc2s1 (stereo not drawn)	-68.8*
Cc1ccc(O)c(Nc2ncnc3ccccc23)c1	-95.5*
SMILES	aSyn 5UTR act
COc1ccc(OC)c(-c2nnc(-c3ccc(C)o3)o2)c1	-63.3*
O=C(CC1CCCC1)Nc1nc2ccccc2[nH]1	-123.4*
N=c1oc2ccccc2cc1-c1nc2ccccc2c(=O)[nH]1	-165.4*
Cc1ccc(C(=O)N/N=C2\CCCc3ccccc32)c(C)c1	-160.6*
COc1cc(SC)ccc1C(=O)Nc1ccon1	-108.9*
Cc1ccc(NC(=O)Nc2cc(C)on2)cc1	-142.8*
CCc1ccc(-c2csc(NC(=O)C3=NN(c4ccccc4)C(=O)CC3)n2)cc1	-96.7*
CC(C)CC(=O)Nc1cccc(-c2cn3ccsc3n2)c1	-126.0*
C/C(=N/Nc1nc(C)cc(-c2ccccc2)n1)c1ccco1	-75.8*
CCOc1ccc(C(Nc2cccnc2)c2cc(Cl)c3cccnc3c2O)cc1 (stereo not drawn)	66.8
O=C(/C=C\c1ccccc1OC(=O)c1ccccc1F)c1cc2ccccc2o1	-131.6*
S=c1[nH]nc(-c2ccco2)n1/N=C/C(Cl)=C/c1ccccc1	-172.0*
CCCC[n+]1ccn(C2=C([O-])c3ccccc3C(=O)/C2=N\S(=O)(=O)c2ccc(Cl)cc2)c1	66.0
CC(=O)Nc1ccc(SCC(=O)Nc2sccc2C#N)cc1	-111.1*
COc1cc(NC(=O)CC(C)C)ccc1NC(=O)c1ccco1	-119.1*
c1ccc2c(c1)[nH]c1c3ccccc3sc21	-138.2*
COC(=O)c1c(-c2ccccc2)csc1NC1=NS(=O)(=O)c2ccccc21	-121.5*
COC(=O)c1cc(Cl)c(NC(=O)c2cc3ccccc3o2)cc1OC	-153.6*
Cc1c(C(=O)N2CCN(C)CC2)oc2ccc(Br)cc12	-103.6*
O=C(COc1ccccc1)Nc1cccc(-c2cn3cccnc3n2)c1	-83.9*
O=C(Nc1ccccc1)c1ccc(Br)o1	-73.3*
COc1cc(Cl)ccc1OCc1cc(C(=O)N2CCCC(OC)C2)no1 (stereo not drawn)	-147.5*
Oc1ccc(-c2nnc(-c3ccc(O)cc3)nn2)cc1	-109.2*
Cc1nc2c3cnn(-c4ccc(C)c(C)c4)c3ncn2n1	-191.0*
CCCn1c(NCc2cc(OC)ccc2OC)nc2ccccc21	-97.5*
SMILES	aSyn 5UTR act
COc1ccc(-c2csc(N)n2)cc1	-101.1*
Cc1cccc(N2C(=O)c3cccc4c(N5CCCCC5)c([N+](=O)[O-])cc(c34)C2=O)c1C	61.7
Cc1ccc(/C=C/C(=O)Nc2ncc(C)s2)o1	-206.7*
COc1ccc(OCCn2c(=O)sc3ccccc32)cc1	-142.4*
O=C(Nc1ccc(C(=O)N2CCCC2)cc1)c1ccc2c(c1)OCO2	-68.6*
COc1ccc(/C=C2\SC(=S)N(CCCC(=O)N3CCOCC3)C2=O)cc1	55.8
COc1cc(C(=O)N=c2sc3c(C)ccc(OC)c3n2C)cc(OC)c1OC	-222.3*
COCC1CCN(C(=O)c2cc(COc3cc(C)c(Cl)c(C)c3)on2)C1 (stereo not drawn)	-90.7*

Screens deposited in PubChem by Broad Institute.
